Experimental findings from paper PMC4552634, “A New Set of Chemical Starting Points with Plasmodium falciparum Transmission-Blocking Potential for Antimalarial Drug Discovery” (PLoS ONE, 2015) are described below.

Molecules are shown by their SMILES. The whole screen tested about 13,000 compounds, of which about 3,200 (25%) showed an effect of 50% or more. The list shows a part of the results.

The assay concerns P. falciparum stage V gametocytes. Also on record: BacTiter-Glo ATP luminescence viability of purified stage V gametocytes in 384-well plates, per cent inhibition versus DMSO. The following applies: 48 h, 5 µM; inhibitor.
Take `Cn1c(N)c(C(=O)CSc2nnc(-c3cccs3)n2Cc2ccccc2)c(=O)n(C)c1=O` [TCMDC-124496]: the % Inhibition (usually the drop in the measured response relative to a control, in per cent) is -5.537%. Consider `Oc1ccc2nc(Nc3ccccc3)nc(NCCc3ccccc3)c2c1` [TCMDC-138404], for which the “% Inhibition” value is 68.97%. Regarding `Fc1ccc2cc(C=Cc3ccncc3)[nH]c2c1` [TCMDC-137494], the “% Inhibition” value amounted to -53.7%.

For `CCN(CC)CCOc1ccc(C(O)(C#CC(O)(c2ccccc2)c2ccc(OCCN(CC)CC)cc2)c2ccccc2)cc1` (stereo not shown) [TCMDC-137197], the “% Inhibition” value came to 109.6%. In the case of `CC[C@H]1CN2CC[C@H]1C[C@H]2[C@H](O)c1cc(-c2ccc3ccccc3c2)nc2ccc(OC)cc12` [TCMDC-141213], the “% Inhibition” value is on record as 91.14%. The result for `COc1ccc2ncc(F)c(CCN3CCC4(CC3)COC(c3cc5c(cn3)OCCO5)=N4)c2n1` [TCMDC-135741] reads 93.18%; that for `Cc1ccc(NC(=O)c2ccc3ncccc3c2)cc1OC1CCN(CCC(C)C)C1` (stereo not drawn) [TCMDC-133980], 9.414%; that for `Cc1ccc(C)c2sc(N(CCCn3ccnc3)C(=O)c3ccco3)nc12` [TCMDC-124924], 13.91%.

For the molecule `COc1ccccc1CN1CCC(NC(=O)c2ccc(-c3cccc(Cl)c3)s2)CC1` [TCMDC-134356], the “% Inhibition” value is -14.44%.

With `CCCc1cc(C)ccc1OCCCON1C(NC(=O)OCC)=NC(NC(=O)OCC)=NC1(C)C` [TCMDC-131343], the “% Inhibition” value worked out at 12.88%. The result for `COc1cccc(CNC[C@@H](O)[C@H](Cc2ccccc2)NC(=O)c2cc(OC(C)C)cc(N3CCCCS3(=O)=O)c2)c1` [TCMDC-134522] reads -6.565%; that for `CCCC(C)NC(=O)[C@H](CC1CCCCC1)NC(=O)c1ccc(O)c(-c2cccc(C(F)(F)F)c2)c1` (stereo partly drawn) [TCMDC-140808], 13.25%; that for `O=C(Nc1cccc(-c2ccc(-c3nc4ccc(F)cc4[nH]3)cc2)c1)Nc1ccc(F)c(F)c1F` [TCMDC-133231], -4.749%.

On to `COc1ccc2ncc(F)c(CCN3C4CCC3CC(NCc3cc5c(cn3)OCS5)C4)c2n1` (stereo not drawn) [TCMDC-135637], for which the “% Inhibition” value is recorded as 24.95%.

In the case of `FC(F)(F)c1ccc2nc(-c3ccc(-c4ccc(CNCCN5CCNCC5)cc4)cc3)[nH]c2c1` [TCMDC-132865], the “% Inhibition” value was 81.47%. With `COc1cccc(C(=O)NC(c2ccc(Cl)cc2Cl)c2cc(Cl)c3cccnc3c2O)c1` (stereo not shown) [TCMDC-124342], the “% Inhibition” value was 31.32%. Turning to `CCCCc1ccc(C(=O)Nc2ccc3nc(N4CCN(C)CC4)cc(C)c3c2)cc1` [TCMDC-125570], the “% Inhibition” value is given as -31.24%. With `COc1cccc(CNC(=O)c2cc(CNCc3ccccc3)ccc2-c2cccc(CNCc3ccc(-c4ccccc4)cc3)c2)c1` [TCMDC-139616], the “% Inhibition” value is given as 14.44%.

`Nc1nc(N)c2c(ccc3c2ccn3Cc2ccc(-c3ccccc3)cc2)n1` [TCMDC-137813]: the “% Inhibition” value is reported as 115.8%. Turning to `C[C@@H](Oc1cc(-n2cnc3ccc(OCC4CCN(S(C)(=O)=O)CC4)cc32)sc1C(N)=O)c1ccccc1C(F)(F)F` [TCMDC-135685], the “% Inhibition” value is 34.9%.

For the molecule `COc1ccc(C(=O)Nc2ccc(Nc3nc(C)cc(N(C)C)n3)cc2)c(OC)c1` [TCMDC-124727], the “% Inhibition” value is 63.21%.

Regarding `CC1CCCCN1CCCNc1nc(NCc2ccccc2)c2ccccc2n1` (stereo not shown) [TCMDC-137771], the “% Inhibition” value came out at 108.4%. In the case of `Fc1cccc(CNc2ncc(-c3ccsc3)c(-c3nccs3)n2)c1` [TCMDC-125374], the “% Inhibition” value is 21.86%. As for `Nc1nc(N)c2c(Cl)c(N3CCOCC3)ccc2n1` [TCMDC-137868], the “% Inhibition” value is on record as -6.497%. As for `Cc1ccccc1C1CCN(c2ccc(NC(=O)c3ccc(Cl)nc3)cc2)CC1` [TCMDC-134586], the “% Inhibition” value was found to be 25.08%.

For `COc1c(C2CCN(CCCCNC(=O)c3cc(-c4ccc(Cl)cc4)[nH]c3C)CC2)ccc2c1CCCC2` [TCMDC-135270], the “% Inhibition” value came out at 45.24%.

As to `O=C(N[C@@H](Cc1ccccc1)C(=O)NC1CCCCC1)c1ccc(O)c(-c2cccc(C(F)(F)F)c2)c1` [TCMDC-140809], the “% Inhibition” value is on record as 50.49%. As to `COc1cc2nc(N3CC(C)N(C(=O)Cc4ccc(-c5ccccc5)cc4)C(C)C3)nc(N)c2cc1OC` (stereo not shown) [TCMDC-138153], the “% Inhibition” value turned out to be 71.85%. Regarding `CC(=O)c1ccc(NC(=O)Nc2ccc(N(C)c3ccnc(Nc4cccc(CS(C)(=O)=O)c4)n3)cc2)cc1` [TCMDC-138736], the “% Inhibition” value is -10.01%. For the molecule `Cc1cc(NCCc2ccccc2)nc(/N=C(\N)Nc2ccc(Cl)cc2)n1` [TCMDC-131843], the “% Inhibition” value was 52.3%. On to `CCOC(=O)c1[nH]c(-c2ccccc2)nc1NC(=S)NC1CCCCC1` [TCMDC-131430], for which the “% Inhibition” value is recorded as 5.591%. As for `CCNC(=O)Nc1ccc(-c2ccc(-c3nc4cccc(C)c4[nH]3)s2)cc1` [TCMDC-133170], the “% Inhibition” value is 11.61%. Turning to `O=C(NCc1ccccc1)NC1CCN(c2ccnc3cc(Cl)ccc23)C1` (stereo not drawn) [TCMDC-133402], the “% Inhibition” value was -15.46%. In the case of `c1ccc(CCNc2ccnc(Nc3ccc4cn[nH]c4c3)n2)cc1` [TCMDC-136880], the “% Inhibition” value turned out to be 16.88%.

Turning to `CCCC(C)Nc1nc(C)cc(N[C@@H](Cc2ccccc2)C(=O)Nc2ccccc2)n1` (stereo partly shown) [TCMDC-134767], the “% Inhibition” value is -30.62%. `Cn1nc(-c2ccc(NC(=O)Nc3cc(C(F)(F)F)ccc3F)c(F)c2)c2cnc(NCCCN3CCOCC3)nc21` [TCMDC-141607]: the “% Inhibition” value came to 30.03%. As to `Cc1ccc(NC(=O)NC2CCN(c3ccnc4ccccc34)C2)cc1` (stereo not shown) [TCMDC-133576], the “% Inhibition” value is -20.26%. Turning to `c1ccc(C(OCCC2CCN(Cc3cccnc3)CC2)c2ccccc2)cc1` [TCMDC-136045], the “% Inhibition” value came to 0.3767%. For `CC(C)(C(=O)Nc1ccc(C2CCC(NCC3CC3)CC2)c(Cl)c1)c1ccc(C(F)(F)F)cc1` (stereo not drawn) [TCMDC-134642], the “% Inhibition” value stood at 92.31%. Turning to `COc1ccc(C(C)Nc2nc(N)c3cc(OC)c(OC)cc3n2)cc1.Cl` (stereo not drawn) [TCMDC-131891], the “% Inhibition” value was 10.29%. Take `COc1cc(F)c2ncc(Cl)c(CCN3CCC(NCc4ccc5c(n4)NC(=O)CS5)CC3)c2c1` [TCMDC-134318]: the “% Inhibition” value came out at 94.95%. On to `CN(CCCc1c[nH]c2ccccc12)CC1CCN(C(=O)/C=C/c2ccc(Cl)c(Cl)c2)CC1` [TCMDC-140117], for which the “% Inhibition” value came out at 55.67%. Regarding `CCCCCCOc1ccc(C(=O)NCCCC2CCCN(CCCCCNC(=O)C=Cc3ccc(Cl)c(Cl)c3)C2)cc1` (stereo not drawn) [TCMDC-139581], the “% Inhibition” value is 50.48%. As to `CCOC(=O)C1=C(C)NC(C)=C(C(=O)OCC)C1(C(=O)OCc1ccccc1)c1cccc(C(F)(F)F)c1` [TCMDC-132060], the “% Inhibition” value is on record as -16.58%. To `Cc1cnc(-c2ccc(NC(=O)N3CCc4cc5nccc(N6CCN7CCC[C@H]7C6)c5cc43)c3ccccc23)o1` [TCMDC-140052] belongs -7.754%; to `COc1ccc(Nc2ncc(Cl)c(Nc3cccnc3C(N)=O)n2)cc1N1CCN(C)CC1` [TCMDC-134163], 97.54%; to `CN1CCC(N(C)C(=O)C=Cc2cn(-c3ccccc3)nc2-c2cc3ccccc3o2)CC1` [TCMDC-124569], 79.49%. Turning to `CCCNC(=O)Nc1cc2cc(-c3cccc(CN4CCCCC4)c3)ccc2n2c(C)nnc12` [TCMDC-136740], the “% Inhibition” value turned out to be 104.3%. As to `O=C(NCc1ccc(F)cc1)Nc1cccc(-c2ccc(-c3nc4ccccc4[nH]3)cc2)c1` [TCMDC-133300], the “% Inhibition” value is recorded as 7.874%. To `Oc1ccc2[nH]c(-c3cccc(F)c3)nc2c1CN1CCC(O)(c2ccccc2)CC1` [TCMDC-136359] belongs -19.77%. Regarding `O=S(=O)(NC1CCN(c2ccnc3cc(Cl)ccc23)C1)c1cccc(F)c1` (stereo not drawn) [TCMDC-133657], the “% Inhibition” value amounted to -15.22%.

Consider `COc1cc(-c2nc(-c3ccccc3)c(-c3ccc([N+](=O)[O-])cc3)[nH]2)cc(OC)c1O` [TCMDC-125529], for which the “% Inhibition” value is on record as -60.07%. For the molecule `COc1cc2nc(N(C)C)nc(Nc3ccc(OCc4ccccc4)cc3)c2cc1OC` [TCMDC-137183], the “% Inhibition” value is 59.63%. To `CCOc1cc(Cc2cnc(N)nc2N)cc(OCC)c1OCC` [TCMDC-137696] belongs -8.766%; to `O=C(Nc1cccc(-c2ccc(-c3nc4cc(F)ccc4[nH]3)s2)c1)c1cccnc1` [TCMDC-136931], -7.86%. Regarding `COC(=O)c1cccc(C#CCCOCCCCCCNC[C@H](O)c2cc(Cl)c(N)c(Cl)c2)c1` [TCMDC-138515], the “% Inhibition” value stood at 25.12%.

In the case of `c1ccc2c(c1)CN(Cc1ccsc1)CC1(CCN(Cc3c[nH]c4cnccc34)CC1)O2` [TCMDC-133374], the “% Inhibition” value is -8.367%.

`CC(C)CNC(=S)N1CCCN(c2nc3ccc(Cl)cc3s2)CC1` [TCMDC-139465]: the “% Inhibition” value stood at 24.85%. As for `CC1(C)N=C(NC(=O)c2ccc([N+](=O)[O-])cc2)N=C(N)N1OCc1ccc2ccccc2c1` [TCMDC-131580], the “% Inhibition” value was determined as 48.26%. Regarding `O=C(Cc1ccccc1)NC(Nc1ccc([N+](=O)[O-])cc1)C(Cl)(Cl)Cl` (stereo not shown) [TCMDC-125789], the “% Inhibition” value amounted to 52.36%. On to `COc1cc(Cc2cnc(N)nc2N)cc(OCCCC#N)c1OC` [TCMDC-138040], for which the “% Inhibition” value is recorded as -4.212%. As for `CC1(C)N=C(N)N=C(N)N1OCc1cc(Cl)cc2c1OCOC2` [TCMDC-131577], the “% Inhibition” value came to 12.67%. Regarding `Nc1ccc2[nH]cc(C3CCN(CC4CCC(NC(=O)/C=C/c5ccccc5Cl)CC4)CC3)c2n1` (stereo not shown) [TCMDC-140063], the “% Inhibition” value is listed as 106.2%. With `CC(=O)Nc1nc(C(=O)Nc2cccc(-c3ccc(-c4nc5ccc(F)cc5[nH]4)cc3)c2)cs1` [TCMDC-137126], the “% Inhibition” value is on record as 7.232%. Take `O=[N+]([O-])c1ccc(-c2nc3cc(C4=NC5CCCCC5N4)ccc3[nH]2)cc1` (stereo not shown) [TCMDC-137220]: the “% Inhibition” value is 5.239%.

As for `CC1CCCCN1S(=O)(=O)c1ccc(NC(=O)c2cc(-c3ccccc3O)n[nH]2)cc1` (stereo not shown) [TCMDC-125855], the “% Inhibition” value is on record as -44.79%. Turning to `Cc1cccc2nc(-c3ccc(-c4cccc(CN5CCC(CO)CC5)c4)s3)[nH]c12.O=C(O)C(F)(F)F` [TCMDC-133122], the “% Inhibition” value came out at 24.91%. As for `O=C(/C=C/c1ccc(Cl)c(Cl)c1)NCCCCCN1CCC(NC(=O)Nc2ccc3c(c2)OCO3)CC1` [TCMDC-135718], the “% Inhibition” value is -35.92%. Turning to `CCOC(=O)c1cn(CC)c2cc(OCc3ccccc3)ccc2c1=O` [TCMDC-141680], the “% Inhibition” value is 0.3884%. Regarding `O=C(Nc1ccc(I)cc1)N1CCc2sccc2C1CN1CCCCC1` (stereo not shown) [TCMDC-136648], the “% Inhibition” value is listed as -39.22%.
